High-throughput results as filed in PubChem.
USP10 block = inhibitors of human USP10 deubiquitinase; purified USP10, Ub-rhodamine fluorescence, 60 min; inhibition, % at 20 µM; 1.1% of 47,000 active; AID 1645856
Target sequence (Q14694 whole entry, looked up): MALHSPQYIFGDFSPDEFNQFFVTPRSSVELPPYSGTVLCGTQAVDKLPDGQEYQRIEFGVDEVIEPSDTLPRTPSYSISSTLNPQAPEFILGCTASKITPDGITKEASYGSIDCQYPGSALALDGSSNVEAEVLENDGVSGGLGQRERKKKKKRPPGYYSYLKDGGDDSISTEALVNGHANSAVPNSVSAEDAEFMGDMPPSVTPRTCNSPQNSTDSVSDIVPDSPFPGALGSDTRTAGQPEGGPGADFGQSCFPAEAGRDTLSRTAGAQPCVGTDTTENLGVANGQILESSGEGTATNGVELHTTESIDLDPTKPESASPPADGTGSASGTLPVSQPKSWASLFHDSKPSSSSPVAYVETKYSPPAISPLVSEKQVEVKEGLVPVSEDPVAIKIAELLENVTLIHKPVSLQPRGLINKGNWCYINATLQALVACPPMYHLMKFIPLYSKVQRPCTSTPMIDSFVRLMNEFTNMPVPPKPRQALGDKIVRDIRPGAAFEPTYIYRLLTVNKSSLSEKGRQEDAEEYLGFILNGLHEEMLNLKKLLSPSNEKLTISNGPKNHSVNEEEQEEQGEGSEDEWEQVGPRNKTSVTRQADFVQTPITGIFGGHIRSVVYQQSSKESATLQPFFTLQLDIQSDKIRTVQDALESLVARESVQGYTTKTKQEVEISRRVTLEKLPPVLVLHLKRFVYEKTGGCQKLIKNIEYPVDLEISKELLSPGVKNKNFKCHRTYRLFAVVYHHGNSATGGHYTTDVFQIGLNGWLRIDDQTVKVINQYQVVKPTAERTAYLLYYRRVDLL
USP8 block = human USP8 deubiquitinase inhibition; P40818; purified USP8, Ub-rhodamine cleavage fluorescence, 30 min; inhibition, % at 20 µM; 4.2% of 47,000 active; AID 1645853
UCHL1 block = human UCHL1 deubiquitinase inhibition; P09936; AID 1645859; inhibition, % at 20 µM; 0.2% of 47,000 active; purified UCHL1, Ub-rhodamine cleavage fluorescence
USP7 inh = human USP7 deubiquitinase inhibition; Q93009; 0.3% of 47,000 active; AID 1645854; inhibition, % at 20 µM; purified USP7, Ub-rhodamine cleavage fluorescence
* = called active by the depositor. Sampled rows, rich in hits. Any-hit rate of the full collection: about 4.6%. Rule as the data show it: active = inhibition above about 30%; inactive = the rest.

CCOC(=O)CSc1nnc(-c2cnn(-c3ccccc3)c2N)o1 was read as USP10 block 1, USP8 block 10, UCHL1 block 0 and USP7 inh 0.
CCOC(=O)c1noc2nc(C)nc(N3CCC(N4CCCCC4)CC3)c12 was read as USP10 block -5, USP8 block 3, UCHL1 block -3 and USP7 inh -1.
`COc1ccc(-c2nccn3cc(C(=O)NCc4nc5ccccc5n4C)nc23)cc1` gave USP10 block -9, USP8 block 36*, UCHL1 block -18 and USP7 inh -19.
`COc1ccc(C(=O)COC(=O)c2ccccc2NS(=O)(=O)c2ccc(O)c([N+](=O)[O-])c2)cc1` gave USP10 block 63*, USP8 block 62*, UCHL1 block 5 and USP7 inh 24.
`CO/C=C/C(=O)c1cc2cnc3c(=N)cc(NC(C)=O)c([nH]1)c23` gave USP10 block -7, USP8 block 42*, UCHL1 block 10 and USP7 inh -29.
For Cn1c(=O)c2c(nc(CN3CCOCC3)n2Cc2c(F)cccc2Cl)n(C)c1=O the results were USP10 block 0, USP8 block 13, UCHL1 block -1 and USP7 inh 4.
`CCn1cc2c(n1)c(=O)n(Cc1ccccc1)c(=O)n2CC(=O)Nc1ccc(C)cc1C` gave USP10 block 30*, USP8 block 93*, UCHL1 block 4 and USP7 inh 30*.
For COc1ccc(-c2c(NC(=O)Cc3cccc(C)c3)n[nH]c2C)cc1 the results were USP10 block 2, USP8 block -2, UCHL1 block 1 and USP7 inh -17.
`Cc1ccc(S(=O)(=O)N(CC#N)c2nc3nc(C)c(Cl)c(C)n3n2)cc1` gave USP10 block -2, USP8 block 18, UCHL1 block 1 and USP7 inh 0.
For CCN(CC)C(=O)c1sc(NC(=O)c2cc(-c3ccccc3Cl)nc3ccccc23)c(C(N)=O)c1C the results were USP10 block 44*, USP8 block 47*, UCHL1 block 5 and USP7 inh 8.
For O=C(CN(CC(=O)NCc1ccccc1Cl)c1nc2ccccc2s1)NCc1ccccc1Cl the results were USP10 block 36*, USP8 block 69*, UCHL1 block 2 and USP7 inh 12.
Screening Cc1cccc(NC(=O)CCc2nnc3c(=O)n(-c4ccc(C)c(C)c4)ccn23)c1 returned USP10 block 0, USP8 block 36*, UCHL1 block -1 and USP7 inh 4.
Oc1cc(OCCN2CCOCC2)ccc1-c1[nH]ncc1-c1ccc(Br)cc1 was read as USP10 block 2, USP8 block 76*, UCHL1 block 0 and USP7 inh -2.
For COc1ccc2c(c1)C(=O)C/C(=C\c1ccc(Cl)cc1)C2 the results were USP10 block 8, USP8 block 21, UCHL1 block 8 and USP7 inh 10.
`CCc1cc(=O)n(CC(=O)Nc2ccc3c(c2)OCCO3)c2c1c(C)nn2-c1ccc(C)cc1` gave USP10 block 7, USP8 block 44*, UCHL1 block 4 and USP7 inh 6.
Cc1cccc(-c2nc(NC(=O)COc3ccc(F)cc3)no2)c1 was read as USP10 block 15, USP8 block 83*, UCHL1 block 13 and USP7 inh 29.
For Cc1ccc(C(=O)NCc2ccc(C(=O)Nc3ccc(Cl)cc3)o2)cc1 the results were USP10 block 10, USP8 block 3, UCHL1 block 3 and USP7 inh 3.
COc1ccc(CCNC(=O)COC(=O)c2ccc(N3CCCC3=O)cc2)cc1 was read as USP10 block 5, USP8 block 30*, UCHL1 block 0 and USP7 inh 6.
Screening COCCN1C(=O)c2ccccc2C(C(=O)Nc2cccc(C(C)=O)c2)C12CCCC2 (configuration not stated) returned USP10 block -2, USP8 block -179, UCHL1 block 1 and USP7 inh -3.
Cc1cccc(NC(=O)c2cc3ccccc3c(=O)s2)c1 was read as USP10 block 18, USP8 block 33*, UCHL1 block 19 and USP7 inh 26.
Cc1ccccc1CNC(=O)CCn1cnc2c(-c3ccccc3)noc2c1=O was read as USP10 block 6, USP8 block 38*, UCHL1 block 3 and USP7 inh -11.
